# Screening data (PubChem BioAssay)
# Sm TGR inh: qHTS Assay for the Inhibitors of Schistosoma Mansoni Peroxiredoxins; Schistosoma mansoni thioredoxin glutathione reductase (TGR), Q962Y6; purified TGR, DTNB reduction, TNB absorbance 405 nm; Potency, µM (series often up to 114 µM), for the others: top-dose activity change, negative = inhibition, usual class: inhibitors; 360,000 compounds, 3% hits; further: nearly all actives have a fitted effect of over 60% in size
#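 Kinetic colorimetric format: TGR-catalysed, NADPH-driven DTNB reduction monitored via TNB absorbance. Enzyme dispensed at 20 nM; compound exposure 15 min at room temperature before reaction start.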
# AmpC no deterg: qHTS Inhibitors of AmpC Beta-Lactamase (assay without detergent); P00811; 330,000 compounds, 0.52% hits; AmpC nitrocefin hydrolysis, absorbance 480 nm, 0.0001% Triton; Potency, µM (series often up to 57.1 µM), for inactives: top-dose activity change, negative = inhibition, most hits filed as inhibitors;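 further: plate controls were no compound for no effect and no enzyme for full effect; nearly all actives have a fitted effect of over 20% in size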
# Target sequence (P00811 whole entry, looked up): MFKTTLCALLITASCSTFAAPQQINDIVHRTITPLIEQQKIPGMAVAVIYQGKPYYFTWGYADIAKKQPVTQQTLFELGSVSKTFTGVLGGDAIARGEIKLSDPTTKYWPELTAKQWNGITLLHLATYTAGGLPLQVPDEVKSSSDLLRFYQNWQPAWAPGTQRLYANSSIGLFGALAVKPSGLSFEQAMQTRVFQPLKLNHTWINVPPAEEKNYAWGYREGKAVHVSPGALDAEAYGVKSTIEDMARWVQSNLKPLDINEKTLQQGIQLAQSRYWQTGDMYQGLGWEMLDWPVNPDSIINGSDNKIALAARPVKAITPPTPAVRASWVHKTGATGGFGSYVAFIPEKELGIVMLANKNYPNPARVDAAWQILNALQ
#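 AmpC (5.3 nM in the dispensed reagent) in 20 mM phosphate pH 7.0 with 0.01% (detergent screen) or 0.0001% Triton X-100 was preincubated with compounds for 15 min at room temperature. Nitrocefin was then added from an 800 uM solution, and hydrolysis was followed at 480 nm.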
# AmpC inh detg: qHTS Inhibitors of AmpC Beta-Lactamase (assay with detergent). P00811. AmpC hydrolysis of nitrocefin, absorbance 480 nm, 0.01% Triton. 370,000 compounds, 0.041% hits. Potency, µM (doses to about 114 µM), inactives show top-dose activity change, negative = inhibition, hits mostly inhibitors;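 further: 0% = no-compound wells and -100% = no-enzyme wells; nearly all actives have a fitted effect of over 25% in size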
#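 AmpC (5.3 nM in the dispensed reagent) in 20 mM phosphate pH 7.0 with 0.01% (detergent screen) or 0.0001% Triton X-100 was preincubated with compounds for 15 min at room temperature. Nitrocefin was then added from an 800 uM solution, and hydrolysis was followed at 480 nm.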
# Starred values were filed as active, the others as inactive; ? = inconclusive; / = no result given; [ ] = another dose, or the depositor's remark. Rows were chosen to be rich in hits. Some 3.3% of all compounds tested hit in one or more screens of this group. The call rests on the fitted dose curve; in most records, active means well fitted curve in the direction sought with a large enough effect; inconclusive means small, poorly fitted or top-dose-only effect, or another doubt; inactive means no such curve, though single readings can be large; an effect the other way counts as inactive or inconclusive. Unless noted, on the % scale 0 is the no-effect control and ±100 the full control effect; potency means the concentration at half of the fitted maximal effect.
SMILES,Sm TGR inh,AmpC no deterg,AmpC inh detg
Cc1c(C(C)(C)C)c(C=S)n2ccccc12,2.2µM*,-20%,2%
COc1ccc(CCNC(=O)Cc2c(C)c3cc4c(C)coc4c(C)c3oc2=O)cc1,-9%,/,-4%
CNC(=O)c1c(NC(=O)c2ccco2)sc2c1CCCC2,-21%,43%,0%
Cn1cc(C(=O)NCc2ccccc2)c(=O)c2cc(S(=O)(=O)N3CCOCC3)ccc21,-1%,/,2%
CCOc1ccc(OCC)c(NC(=O)C2CCCN(S(=O)(=O)c3cc(Br)cc4c3N(C(=O)CC)CC4)C2)c1 (configuration not stated),5%,/,12%
CCOC(=O)c1nc(S(C)(=O)=O)ncc1Cl,8.9µM*,-21%,?
Oc1ccc2ccccc2c1C1Nc2cccc3cccc(c23)N1,-35%,-33%,2%
Oc1ccc(CN2CCN(c3ccccc3)CC2)c2cccnc12,1.4µM*,-19%,?
COc1cccc(C(=O)NC(=S)Nc2ccc(N(C)C)cc2)c1,16µM*,-40%,-15%
Cc1ccc(S(=O)(=O)NCC(=O)N(CCc2ccccc2)CC(=O)NCc2ccco2)cc1,35µM*,5%,-15%
CN(C1CCCCC1)S(=O)(=O)c1ccc2c(c1)c(=O)c(C(=O)NCc1ccccc1Cl)cn2C,6%,/,3%
CC(C)[C@H](NC(=O)[C@@H]1CSC2c3ccccc3C(=O)N21)C(=O)NCc1ccco1 (some centres not stated),45µM*,-37%,-7%
O=C(O)Cc1ccc(N=Nc2c(O)c(C(=O)O)cc3ccccc23)cc1,-32%,-39%,-15%
CCOc1ccc(/C=C/c2nc(C#N)c(Nc3ccc(OC)cc3)o2)cc1,1%,/,17%
Cc1cccc(N2CCN(C(=O)CCc3c(C)nc4c(c3C)c(=O)n(C)c(=O)n4C)CC2)c1C,1%,/,-1%
O=C(O)c1ccc2c(c1)C(=O)N([C@H](Cc1ccc(-c3ccccc3)cc1)C(=O)O)C2=O,8%,-20%,?
Fc1ccc2c(c1)/C(=N/Nc1ccccn1)CCS2,-5%,-19%[11.4 µM],-13%
OCc1cn(-c2ccccc2)nc1-c1ccco1,-14%,-7%,?
O=C1c2[nH]nc(-c3ccccc3O)c2C(c2cccc(Br)c2)N1Cc1ccncc1 (configuration not stated),9%,/,17%
CCc1nnc(NC(=O)CSc2ncnc3c2oc2ccccc23)s1,-22%,1%,-5%
O=C(c1cc(-c2cccc(Cl)c2)on1)N1CCCCC1,1%,/,7%
O=C(COC(=O)c1c2c(nc3ccccc13)/C(=C/c1ccco1)CC2)NC1CCCC1,5µM*,18µM*,-11%
COC(=O)COc1ccc(C2Nc3c(Cl)ccc(C(=O)O)c3C3C=CCC32)cc1 (configuration not stated),3.5µM*,-27%,-10%
S=C(Nc1ccccc1)Nc1ccccc1Br,45µM*,0%,-4%
O=c1c(C(c2ccc(O)cc2)c2c(O)nc3n(c2=O)CCS3)c(O)nc2n1CCS2,10µM*,-8%,-3%
SMILES,Sm TGR inh,AmpC no deterg,AmpC inh detg
CCc1cccc(C)c1NC(=O)C1CCN(S(=O)(=O)c2c(C)noc2/C=C/c2c(C)cc(C)cc2C)CC1,3%,/,12%
Cc1ccnc(NC(c2ccncc2)c2c(C)[nH]c3ccccc23)c1 (configuration not stated),2µM*,-25%,4%
Cc1ccc2[nH]cc(CCNC(=O)c3ccco3)c2c1,-10%,-20%,1%
CC(C)(C)c1ccc(C(=O)Nc2nnc3n2CCS3)cc1,1%,/,2%
CC(=O)Nc1ccc2c(c1)CCCC2,-3%,-2%,-2%
O=C(CSc1nnc(SCc2cccc3ccccc23)s1)c1ccc2c(c1)OCO2,7%,25µM*,-9%
CC1=C(c2ccc(C)c(C)c2)S(=O)(=O)N=C1N1CCN(c2cccc(C(F)(F)F)c2)CC1,-10%,/,1%
C/C(=N\NC(=O)c1ccccc1O)c1cccc(NC(=O)c2ccccc2)c1,8%,-56%,-14%
Cc1ccc(-n2cnc3cc(C(=O)NC4CCCCCC4)ccc32)c(C)c1,-1%,/,13%
